Data on 38 compounds can be found in PubChem BioAssay (Tox21).

Unmarked numbers belong to inactive results. Records with an inconclusive call do not appear. The source made the active and inactive calls. Unless noted, the call rests on the fitted dose curve; in most records, active means well fitted cell-killing curve with a large enough effect in the repeat runs; inconclusive means weak or mixed curves, or effect the other way; inactive means flat fitted curve, though single readings scatter.
On the % scale 0 is the no-effect control and ±100 the full control effect.

Androgen receptor (Homo sapiens), sequence (P10275 whole entry, looked up): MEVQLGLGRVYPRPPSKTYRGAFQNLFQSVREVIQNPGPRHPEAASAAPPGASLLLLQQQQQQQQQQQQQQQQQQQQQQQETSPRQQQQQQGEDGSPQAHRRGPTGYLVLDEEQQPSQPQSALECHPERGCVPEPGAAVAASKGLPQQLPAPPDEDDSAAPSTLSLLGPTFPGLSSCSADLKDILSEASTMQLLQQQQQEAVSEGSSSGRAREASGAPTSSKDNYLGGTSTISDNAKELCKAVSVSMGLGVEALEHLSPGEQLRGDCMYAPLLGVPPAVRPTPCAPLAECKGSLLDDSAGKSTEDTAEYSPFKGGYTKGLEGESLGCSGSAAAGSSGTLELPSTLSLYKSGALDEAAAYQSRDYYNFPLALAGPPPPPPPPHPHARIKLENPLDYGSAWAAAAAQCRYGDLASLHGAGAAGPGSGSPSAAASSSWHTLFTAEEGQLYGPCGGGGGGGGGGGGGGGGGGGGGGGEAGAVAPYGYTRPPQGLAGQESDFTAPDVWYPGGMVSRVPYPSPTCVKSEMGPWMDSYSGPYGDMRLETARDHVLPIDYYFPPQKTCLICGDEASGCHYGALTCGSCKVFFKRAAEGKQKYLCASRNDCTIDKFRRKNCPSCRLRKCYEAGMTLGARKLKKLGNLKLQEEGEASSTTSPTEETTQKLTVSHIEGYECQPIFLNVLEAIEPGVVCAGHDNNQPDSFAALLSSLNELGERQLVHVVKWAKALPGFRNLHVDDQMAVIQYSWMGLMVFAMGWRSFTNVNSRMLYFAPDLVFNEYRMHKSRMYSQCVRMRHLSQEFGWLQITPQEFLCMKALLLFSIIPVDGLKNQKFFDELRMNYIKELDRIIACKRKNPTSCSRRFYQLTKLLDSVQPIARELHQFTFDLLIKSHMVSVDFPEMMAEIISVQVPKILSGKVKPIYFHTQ

Tested on in the first assay: not listed separately
Kind of assay: qHTS assay to identify small molecule agonists of the androgen receptor (AR) signaling pathway in the presence of an antagonist - cell viability counter screen (AID 1259379).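 Further: MDA-kb2 human breast cancer cells carrying an MMTV luciferase reporter; nearly all actives have a fitted effect of over 25% in size.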 As to conditions: MDA-kb2 viability, CellTiter-Fluor, 16 h; series mostly up to 92.4 µM; activity change, negative = cytotoxicity: at the top concentration. A digest of the protocol: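 Viability counter screen: CellTiter-Fluor fluorescence, measured in the same wells as the luciferase read-out. MDA-kb2 cells, 3,000/well, with nilutamide at 3.0uM final and compounds at 15 concentrations, 16 hr at 37C, 0% CO2.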
Background: qHTS replaces the single test concentration by a dilution series.
Regarding `Cc1cc(NC(=O)C2=C(O)c3ccccc3S(=O)(=O)N2C)no1`, the “activity change, negative = cytotoxicity” value was 0.453% [at 42.5 µM].
`CCOC(=O)c1ccc(OC(=O)CCCCCN=C(N)N)cc1`: the “activity change, negative = cytotoxicity” value is 1.06% [at 42.5 µM].
For the compound `OC[C@H](Cc1cccc(O)c1)[C@H](CO)Cc1cccc(O)c1`, the “activity change, negative = cytotoxicity” value is 1.89%.
On the same count and under the same terms, in the case of `C[Si](C)(C)C` it was 2.82%; in that of `C=Cc1ccccn1`, 0.754%.
On the same count and under the same terms, in the case of `CCc1ccc(C=O)cc1` it was -0.766%.
The same measure, in the same setting: in the case of `C=C(C)C(=O)OCCNC(C)(C)C` it was -1.27%.
Consider `On1nnc2ccccc21`, for which the “activity change, negative = cytotoxicity” value was -1.32%.
The same measure, in the same setting: then `CC1(CO)CN(c2ccccc2)NC1=O` (stereo not drawn), with -0.288%; and `CCC(C)(CCC(C)C)C(=O)O` (stereo not drawn), with 0.0921%; and `CC(=O)c1sc(C)nc1C`, with -1.02%.
Same read-out and setting: then `CCCCOCCOC(=O)COc1nc(Cl)c(Cl)cc1Cl`, with 3.66%.
For `Cc1ccccc1N=O`, the “activity change, negative = cytotoxicity” value is 0.73%.
Still for that read-out and setting: then `Brc1ccc(-c2ccccc2)cc1`, with 0.441%; and `COc1ccc2nc(SCc3ncc(C)c(OC)c3C)[nH]c2c1`, with -0.336% [at 42.5 µM].
Same read-out and setting: in the case of `CC1COc2ccccc2N1` (stereo not drawn) it was -0.733%; in that of `C[Si](C)=O`, -1.72% [at 8.39 µM]; in that of `COc1ccc(Br)c(C)c1`, 0.824%.
With `CC(=O)c1ccc2c(c1)Cc1ccccc1-2`, the “activity change, negative = cytotoxicity” value was 3.6%.
Still for that read-out and setting: in the case of `COc1ccc2c(c1)C(=O)N(CCc1ccc(S(=O)(=O)NC(=O)NC3CCCCC3)cc1)C(=O)C2(C)C` it was 2.32% [at 42.5 µM]; in that of `O=C(OCC1(COC(=O)c2cccnc2)CCCC(COC(=O)c2cccnc2)(COC(=O)c2cccnc2)C1O)c1cccnc1`, -4.23% [at 42.5 µM]; in that of `N[C@@H](CCC(=O)N[C@@H](CS)C(=O)NCC(=O)O)C(=O)O`, -2.43% [at 19 µM].
On the same count and under the same terms, then `CC(=O)Nc1cccc(C)c1`, with -6.56%; and `FC(F)(F)c1ccccc1-n1ccnc1`, with -1.67% [at 42.5 µM].
Same read-out and setting: in the case of `COC(=O)C1CC(=O)C(C(=O)OC)CC1=O` (stereo not drawn) it was 2.46% [at 8.39 µM]; in that of `CCCCNc1ccc(C(=O)OCCN(C)C)cc1`, -1.13% [at 42.5 µM].
Turning to `O=C(O)Cc1cn(-c2ccccc2)nc1-c1ccc(Cl)cc1`, the “activity change, negative = cytotoxicity” value is 0.255% [at 42.5 µM].
In the case of `ClCCCl`, the “activity change, negative = cytotoxicity” value was 0.639%.
For `CC1=CCC(C(C)C)=CC1`, the “activity change, negative = cytotoxicity” value was 0.493%.
In the case of `O=C(OCC(O)CO)c1ccccc1Nc1ccnc2c(C(F)(F)F)cccc12` (stereo not drawn), the “activity change, negative = cytotoxicity” value is -4.26% [at 42.5 µM].
Same read-out and setting: in the case of `C=C(C)C(=O)OCc1ccccc1` it was -0.0491%; in that of `CC(C)CC(C)CC(C)CC(C)COC(=O)c1ccccc1C(=O)OCC(C)CC(C)CC(C)CC(C)C` (stereo not drawn), -3.06%; in that of `CC(C)(C)c1cc(CCC(=O)NN)cc(C(C)(C)C)c1O`, -1.69%.
Still for that read-out and setting: then `CN=C(NC#N)Nc1ccc(C2=NNC(=O)CC2C)cc1` (stereo not drawn), with -0.66% [at 42.5 µM]; and `O=C1c2cccc3c2[C@H](CCC3)CN1[C@@H]1CN2CCC1CC2`, with -10.5% [at 42.5 µM].

Tested on in a further assay: not listed separately
In words: qHTS assay to identify small molecule agonists of the estrogen receptor beta (ER-beta) signaling pathway - cell viability counter screen (AID 1259380). Further: nearly all actives have a fitted effect of over 30% in size. Further: potency means the concentration at half of the fitted maximal effect. The note with it: ER-beta-bla HEK293T viability, CellTiter-Glo luminescence, 16 h; series mostly up to 92.4 µM; activity change, negative = cytotoxicity: at the top concentration. In a few lines: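 Luminescence read-out (CellTiter-Glo, 30 min, room temp) taken in the same wells as the beta-lactamase reporter assay; ER-beta-UAS-bla HEK293T cells exposed to DMSO-dissolved compounds for 16 hr at 37C in 2% charcoal-stripped FBS medium.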
For the compound `Nc1ccc2cc(S(=O)(=O)O)cc(O)c2c1`, the “activity change, negative = cytotoxicity” value was 6.63%.
On the same count and under the same terms, in the case of `Cc1cc(NC(=O)C2=C(O)c3ccccc3S(=O)(=O)N2C)no1` it was 2.97% [at 42.5 µM]; in that of `C[Si](C)(C)C`, 8.7%; in that of `C=Cc1ccccn1`, -0.455%.
On the same count and under the same terms, then `CCc1ccc(C=O)cc1`, with 6.19%; and `C=C(C)C(=O)OCCNC(C)(C)C`, with 0.0494%.
Take `On1nnc2ccccc21`: the Potency was 1.54 µM (active).
Regarding `CCC(C)(CCC(C)C)C(=O)O` (stereo not drawn), the “activity change, negative = cytotoxicity” value was 6.2%.
Still for that read-out and setting: in the case of `CC(=O)c1sc(C)nc1C` it was 5.63%; in that of `CCCCOCCOC(=O)COc1nc(Cl)c(Cl)cc1Cl`, 5.34%; in that of `C[C@@H]1O[C@@H](O[C@@H]2[C@@H](O)[C@H](OCCc3ccc(O)c(O)c3)O[C@H](CO[C@@H]3O[C@H](CO)[C@@H](O)[C@H](O)[C@H]3O)[C@H]2OC(=O)/C=C/c2ccc(O)c(O)c2)[C@H](O)[C@H](O)[C@H]1O`, 2.4%.
`Cc1ccccc1N=O`: the “activity change, negative = cytotoxicity” value was 5.88%.
Regarding `Brc1ccc(-c2ccccc2)cc1`, the “activity change, negative = cytotoxicity” value is 0.304%.
Still for that read-out and setting: then `CC1COc2ccccc2N1` (stereo not drawn), with -0.713%; and `C[Si](C)=O`, with 5.93% [at 8.39 µM]; and `COc1ccc(Br)c(C)c1`, with 1.17%.
The same measure, in the same setting: then `CC(=O)c1ccc2c(c1)Cc1ccccc1-2`, with -12.8%.
For `O=C(OCC1(COC(=O)c2cccnc2)CCCC(COC(=O)c2cccnc2)(COC(=O)c2cccnc2)C1O)c1cccnc1`, the “activity change, negative = cytotoxicity” value was -6.93% [at 42.5 µM].
On the same count and under the same terms, then `N[C@@H](CCC(=O)N[C@@H](CS)C(=O)NCC(=O)O)C(=O)O`, with 8.98% [at 19 µM].
On to `FC(F)(F)c1ccccc1-n1ccnc1`, for which the “activity change, negative = cytotoxicity” value was 3.05% [at 42.5 µM].
Same read-out and setting: in the case of `COC(=O)C1CC(=O)C(C(=O)OC)CC1=O` (stereo not drawn) it was -5.74% [at 8.39 µM]; in that of `CCCCNc1ccc(C(=O)OCCN(C)C)cc1`, -0.982% [at 42.5 µM].
The same measure, in the same setting: then `ClCCCl`, with 0.0961%; and `CC1=CCC(C(C)C)=CC1`, with 6.95%.
The same measure, in the same setting: then `C=C(C)C(=O)OCc1ccccc1`, with 0.0105%; and `CC(C)CC(C)CC(C)CC(C)COC(=O)c1ccccc1C(=O)OCC(C)CC(C)CC(C)CC(C)C` (stereo not drawn), with 5.1%; and `COc1ccc2c(c1OC)C(=O)O[C@@H]2[C@H]1c2c(cc3c(c2OC)OCO3)CCN1C`, with 3.2% [at 42.5 µM].
For the compound `CN=C(NC#N)Nc1ccc(C2=NNC(=O)CC2C)cc1` (stereo not drawn), the “activity change, negative = cytotoxicity” value was 10.1% [at 42.5 µM].

The next assay addresses Androgen receptor (Homo sapiens) (UniProt P10275). In words: qHTS assay to identify small molecule agonists of the androgen receptor (AR) signaling pathway in the presence of an antagonist (AID 1259381; calls by dose curve; further: nearly all actives have a fitted effect of over 15% in size; further: potency means the concentration at half of the fitted maximal effect). The note with it: MDA-kb2 MMTV-luciferase, AR agonist + nilutamide, 16 h; series mostly up to 92.4 µM; activation: at the top concentration. In a few lines:
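Luciferase read-out (ONE-Glo, 30min room temperature) in MDA-kb2 MMTV-reporter cells; agonist mode run in presence of AR antagonist nilutamide, 3.0uM final. Compounds tested as 15-point series, 16hr exposure at 37C, 0% CO2.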
As to `Nc1ccc2cc(S(=O)(=O)O)cc(O)c2c1`, the “activation” value was -0.0386%.
Same read-out and setting: in the case of `CC1(CO)CN(c2ccccc2)NC1=O` (stereo not drawn) it was 0.501%; in that of `COc1ccc2nc(SCc3ncc(C)c(OC)c3C)[nH]c2c1`, -2.11% [at 42.5 µM].
For `COc1ccc2c(c1)C(=O)N(CCc1ccc(S(=O)(=O)NC(=O)NC3CCCCC3)cc1)C(=O)C2(C)C`, the Potency is 21.1 µM (active).
On to `O=C(OCC(O)CO)c1ccccc1Nc1ccnc2c(C(F)(F)F)cccc12` (stereo not drawn), for which the “activation” value was -5.4% [at 42.5 µM].
